Structures are written as SMILES. Among all 310,000 compounds or so, about 14,000 (4.5%) showed an effect of 50% or more. The effect is printed as a negative number. Only a selection was taken, and strong results are over-represented in it overall.

The values that follow come from article PMC4336329 (PLoS ONE, 2015).
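Further: peak tail current of the secondary pulse compared with the same well before compound.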

For the assay, the target named is human ether-à-go-go-related gene (hERG) potassium channel (human, UniProt Q12809). The assay is described as follows: primary screen, population patch clamp on CHO cells stably expressing hERG; higher = less effect of the substance.
human ether-à-go-go-related gene (hERG) potassium channel, sequence (Q12809 whole entry, looked up): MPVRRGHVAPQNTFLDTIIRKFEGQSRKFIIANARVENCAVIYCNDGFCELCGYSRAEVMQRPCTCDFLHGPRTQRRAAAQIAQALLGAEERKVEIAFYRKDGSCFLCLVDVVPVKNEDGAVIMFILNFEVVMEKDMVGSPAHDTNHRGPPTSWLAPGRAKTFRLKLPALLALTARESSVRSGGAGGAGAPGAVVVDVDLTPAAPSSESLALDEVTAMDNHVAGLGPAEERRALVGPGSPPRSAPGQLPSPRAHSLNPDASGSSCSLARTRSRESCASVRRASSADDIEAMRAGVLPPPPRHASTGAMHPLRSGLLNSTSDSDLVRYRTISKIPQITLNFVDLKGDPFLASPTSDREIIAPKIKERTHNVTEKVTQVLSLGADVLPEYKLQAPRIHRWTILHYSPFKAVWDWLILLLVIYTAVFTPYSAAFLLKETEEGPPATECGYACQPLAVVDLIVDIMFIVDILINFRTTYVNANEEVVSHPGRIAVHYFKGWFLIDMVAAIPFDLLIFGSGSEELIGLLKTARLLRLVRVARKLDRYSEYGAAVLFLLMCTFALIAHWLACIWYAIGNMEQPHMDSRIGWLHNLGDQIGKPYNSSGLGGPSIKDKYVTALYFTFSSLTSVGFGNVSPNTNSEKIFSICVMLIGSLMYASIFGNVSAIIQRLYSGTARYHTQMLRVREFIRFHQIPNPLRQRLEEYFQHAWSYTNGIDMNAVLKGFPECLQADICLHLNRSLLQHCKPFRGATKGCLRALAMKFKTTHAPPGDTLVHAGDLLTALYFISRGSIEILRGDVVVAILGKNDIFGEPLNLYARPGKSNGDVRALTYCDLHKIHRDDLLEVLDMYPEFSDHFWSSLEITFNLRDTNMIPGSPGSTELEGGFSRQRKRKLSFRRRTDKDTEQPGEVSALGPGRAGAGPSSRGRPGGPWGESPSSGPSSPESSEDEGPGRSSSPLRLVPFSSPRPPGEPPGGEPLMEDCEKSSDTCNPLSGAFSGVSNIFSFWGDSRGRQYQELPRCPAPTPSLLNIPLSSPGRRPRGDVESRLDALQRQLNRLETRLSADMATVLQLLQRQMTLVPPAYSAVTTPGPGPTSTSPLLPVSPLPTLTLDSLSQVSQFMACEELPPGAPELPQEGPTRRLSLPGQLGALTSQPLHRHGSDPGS
As to `COc1cc(CC(C#N)(CO)c2nc3ccccc3[nH]2)ccc1OC(F)F` (stereo not drawn), the “hERG current change (%, negative = inhibition) at 10uM” value is on record as -18.9%.
In the case of `Cc1ccc(S(=O)(=O)N2CCCN(C(=O)CNC(=O)c3cccc(C)c3)CC2)cc1` it was -54.3%; in that of `Cc1ccc2c(O)c(C)c(=O)[nH]c2n1`, 24.3%.
In the case of `O=C(c1ccc(Cl)cc1)N(Cc1cccs1)C1CCS(=O)(=O)C1` (stereo not drawn) it was -24.4%; in that of `COc1ccc(CSc2ncn[nH]2)cc1[N+](=O)[O-]`, 2.83%; in that of `O=C(COc1ccc(Br)cc1Br)NC(=O)NC1CCCC1`, 22.3%.
Turning to `CC(C)c1ccc(NC(=O)[C@@H](C)NC(=O)[C@@H]2Cc3ccccc3CN2)cc1`, the “hERG current change (%, negative = inhibition) at 10uM” value is recorded as -29.2%.
As for `OCCN(CCO)CC(O)COc1ccc(Br)cc1` (stereo not drawn), the “hERG current change (%, negative = inhibition) at 10uM” value was found to be 3.82%.
With `CCOC(=O)c1ccccc1NC(=O)c1ccc2c(=O)n3c(nc2c1)CCCCC3`, the “hERG current change (%, negative = inhibition) at 10uM” value amounted to -41.3%.
The result for `NC1=NC[C@@H](Cc2ccc(O)cc2)N1CCCCC1CCCCC1` reads -18.6%; that for `COc1cccc(NC(=O)Cc2ccc3ccccc3c2)c1`, -7.16%.
For `CCOc1ccc(C(=O)Nn2cnnc2)cc1`, the “hERG current change (%, negative = inhibition) at 10uM” value worked out at 2.29%.
The result for `CCn1cc(C2=NOC(C(=O)Nc3ccccc3C(=O)OC)C2)c(C)n1` (stereo not drawn) reads -3.86%; that for `CCCc1ccc(S(=O)(=O)N/N=C\c2ccc3c(c2)OCO3)cc1`, -0.771%.
In the case of `COC(=O)c1ccccc1OCCCN(C)C.O=C(O)C(=O)O` it was -17.4%; in that of `CCOC(=O)c1ccccc1CN1C(=O)c2ccccc2S1(=O)=O`, -11.1%; in that of `O=C(O)C(=O)O.c1ccc2c(OCCCCN3CCOCC3)cccc2c1`, 10.7%.
Turning to `O=P(c1ccccc1)(c1ccccc1)C(c1ccco1)N1CCOCC1` (stereo not drawn), the “hERG current change (%, negative = inhibition) at 10uM” value stood at 9.93%.
As to `CCOC(=O)C1(CCOc2ccccc2)CCN(Cc2ccc(C)s2)CC1`, the “hERG current change (%, negative = inhibition) at 10uM” value is recorded as -89.8%.
In the case of `C/C(=N\NC(=O)COc1ccc(C(C)(C)C)cc1)c1ccc(N2CCOCC2)cc1` it was 5.99%; in that of `C=CCn1c(SC2CCOC2=O)nc2sc(CC)cc2c1=O` (stereo not drawn), -65.4%; in that of `O=C(Nc1ncccc1Cl)C(Sc1ccccc1)c1ccccc1` (stereo not drawn), 8.58%.
The result for `Cc1nc(NNC(=O)c2ccccc2)cc(-c2ccccc2)n1` reads 3.7%.
In the case of `COCC1CCN(C(=O)c2cc(COc3ccccc3SC)on2)C1` (stereo not drawn) it was -33.9%; in that of `Cc1cc(C)c2[nH]c(=O)c(CN(Cc3cccs3)C(=S)NCc3ccco3)cc2c1`, -15.7%; in that of `CCOCCCNC(=S)N1CCCN(c2nc3cc(C)cc(C)c3cc2C#N)CC1`, -55.6%.
As for `COC(=O)c1c(NC(=O)c2cccc(S(=O)(=O)N3CCN(C)CC3)c2)sc(C)c1C`, the “hERG current change (%, negative = inhibition) at 10uM” value came to 13.4%.
As for `CCOC(=O)c1ccc2c(c1)n(CC)c(/C=C/Nc1ccccc1)[n+]2CC.[I-]`, the “hERG current change (%, negative = inhibition) at 10uM” value is -80%.
In the case of `CCC(=O)C(C#N)(c1ccc(OC)c(OC)c1)C(C)C` (stereo not drawn), the “hERG current change (%, negative = inhibition) at 10uM” value was -7.65%.
For `Cc1ccc(CCNC(=O)C2CC(c3ccccc3[N+](=O)[O-])=NO2)cc1` (stereo not drawn), the “hERG current change (%, negative = inhibition) at 10uM” value was -20.7%.
The result for `CC(C)(CNC(=O)COc1ccccc1Cc1ccccc1)N1CCOCC1` reads -55.6%; that for `CCc1ccc(NC(=O)CCS(=O)(=O)c2ccc(Cl)cc2)cc1`, 6.96%.
In the case of `CC(=O)c1ccc(NC(=O)c2ccc3c(=O)n4c(nc3c2)CCCCC4)cc1` it was -5.23%; in that of `O=C(Nc1ccc([N+](=O)[O-])cc1)C1(c2ccccc2)CCOCC1`, -69.1%.
For the molecule `CC(C)(C)c1ccc(C(=O)Nc2cccnc2)cc1`, the “hERG current change (%, negative = inhibition) at 10uM” value worked out at -18.7%.
In the case of `COC(=O)COc1ccc2c(=O)c(Oc3ccccc3Br)coc2c1` it was 14%.
As to `CCOc1cccc(C(=O)NC(=S)Nc2ccc(N3CCN(CC)CC3)cc2)c1`, the “hERG current change (%, negative = inhibition) at 10uM” value is given as -72.1%.
The result for `CC(C)Oc1ccc(C(=O)CCN2CCCCC2)cc1` reads -20.9%.
In the case of `CCOC(=O)c1cnc2ccc(OCC)cc2c1NCCCN1CCOCC1.Cl` it was -75.6%.
In the case of `O=C(COC(=O)c1ccccc1N1C(=O)C2C3CCC(C3)C2C1=O)c1ccccc1` (stereo not drawn) it was 1.28%; in that of `COc1ccc(NC(=O)CSc2nc3ccccc3c(=O)n2C)cc1`, 4.53%; in that of `COC(=O)c1ccccc1NC(=O)CN1CCOCC1`, 5.86%.
